Experimental data reported in PubChem BioAssay (EPA / NIEHS).
Calls of active or inactive are those of the source. How the source made its calls: active means hit-call score of the fitted dose curve at least 0.9, where 1 is the maximum; inactive means score below 0.9.

Tests used:
[1] = biological target: Paired box protein Pax-6 (Homo sapiens) (UniProt P26367); experiment: ATG_Pax6_CIS: Attagene CIS-FACTORIAL HepG2 Assay for human Paired Box 6 (PAX6) (AID 2282956); conditions: HepG2 CIS-FACTORIAL PAX6 reporter transcription, RNA readout; actives raise or lower the signal
Sequence of Paired box protein Pax-6 (Homo sapiens) (P26367 whole entry, looked up): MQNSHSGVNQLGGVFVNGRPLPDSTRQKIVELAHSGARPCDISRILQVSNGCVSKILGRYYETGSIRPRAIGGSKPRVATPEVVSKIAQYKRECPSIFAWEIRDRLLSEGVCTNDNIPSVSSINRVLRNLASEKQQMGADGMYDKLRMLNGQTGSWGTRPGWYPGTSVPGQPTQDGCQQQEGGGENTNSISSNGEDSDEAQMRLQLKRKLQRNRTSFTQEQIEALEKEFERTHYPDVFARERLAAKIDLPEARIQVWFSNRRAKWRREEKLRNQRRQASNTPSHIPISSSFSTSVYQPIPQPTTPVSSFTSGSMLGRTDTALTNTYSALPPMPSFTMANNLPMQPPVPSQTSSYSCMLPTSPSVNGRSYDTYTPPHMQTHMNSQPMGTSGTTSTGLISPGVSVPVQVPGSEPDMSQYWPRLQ
Outline: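 DMSO-referenced bidirectional fits of reporter mRNA fluorescence; HepG2 with transient cis-promoter MRTUs, 24 h post-dose, RT-PCR plus capillary electrophoresis detection.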

[2] = ATG_PXRE_CIS: Attagene CIS-FACTORIAL HepG2 Assay for human Pregnane X Receptor Element (PXRE) (AID 2282957); conditions: HepG2 Attagene CIS-FACTORIAL PXRE reporter, mRNA; actives raise or lower the signal
Outline: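 Bidirectional activity, baselined to DMSO, derived from reporter mRNA fluorescence (RT-PCR plus capillary electrophoresis) in HepG2 cells bearing cis-promoter reporter units, 24 h exposure.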

[3] = ATG_RORE_CIS: Attagene CIS-FACTORIAL HepG2 Assay for human RAR-related Orphan Receptor Element (RORE) (AID 2282959); conditions: HepG2 Attagene cis-factorial RORE reporter, mRNA; actives raise or lower the signal
Outline: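 HepG2 cells transiently transfected with multiple cis-element reporter transcription units, exposed to chemical for 24 h. Reporter mRNA quantified by RT-PCR, 6-FAM primer-extension labeling, HpaI digestion and capillary electrophoresis; bidirectional fit versus DMSO baseline.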

[4] = biological target: Transcription factor Sp1 (Homo sapiens) (UniProt P08047); experiment: ATG_Sp1_CIS: Attagene CIS-FACTORIAL HepG2 Assay for human Specificity Protein 1 (Sp1) (AID 2282961); conditions: HepG2 Sp1 cis-reporter transcription, actives raise or lower the signal
Sequence of Transcription factor Sp1 (Homo sapiens) (P08047 whole entry, looked up): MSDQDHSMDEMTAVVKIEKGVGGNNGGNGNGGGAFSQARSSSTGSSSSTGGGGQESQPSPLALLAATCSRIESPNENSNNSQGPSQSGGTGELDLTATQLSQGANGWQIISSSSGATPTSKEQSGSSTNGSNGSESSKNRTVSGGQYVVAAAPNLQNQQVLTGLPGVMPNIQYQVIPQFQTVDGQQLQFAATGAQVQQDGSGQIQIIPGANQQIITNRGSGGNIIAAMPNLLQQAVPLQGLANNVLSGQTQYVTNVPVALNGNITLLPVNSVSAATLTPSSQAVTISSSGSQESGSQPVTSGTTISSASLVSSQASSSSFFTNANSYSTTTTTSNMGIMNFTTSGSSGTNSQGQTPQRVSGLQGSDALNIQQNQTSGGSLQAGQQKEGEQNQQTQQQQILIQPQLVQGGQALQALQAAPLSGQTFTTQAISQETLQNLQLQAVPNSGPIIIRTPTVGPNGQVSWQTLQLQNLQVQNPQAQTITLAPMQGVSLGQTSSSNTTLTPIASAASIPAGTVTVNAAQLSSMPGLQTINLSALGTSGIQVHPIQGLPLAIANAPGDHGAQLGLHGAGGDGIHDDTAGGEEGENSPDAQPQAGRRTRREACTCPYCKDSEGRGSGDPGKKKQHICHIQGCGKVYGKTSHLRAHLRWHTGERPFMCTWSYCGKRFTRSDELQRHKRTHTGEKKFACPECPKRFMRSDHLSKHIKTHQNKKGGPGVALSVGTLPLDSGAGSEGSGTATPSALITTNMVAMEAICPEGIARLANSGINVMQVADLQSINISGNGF
Outline: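 HepG2 cells transiently transfected with multiple reporter transcription units driven by cis-regulatory elements; Sp1-responsive reporter mRNA measured 24 h after dosing by RT-PCR and capillary electrophoresis fluorescence, fitted bidirectionally against DMSO baseline.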

[5] = ATG_SREBP_CIS: Attagene CIS-FACTORIAL HepG2 Assay for human Sterol Regulatory Element Binding (SREBP) (AID 2282962); conditions: HepG2 Attagene cis-factorial SREBP reporter, mRNA; actives raise or lower the signal
Outline: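 In this cis-format assay, HepG2 liver cells express reporters controlled by promoter elements responsive to native transcription factors. Exposure lasts 24 h; reporter mRNA fluorescence from capillary electrophoresis gives the signal, fitted bidirectionally against DMSO.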

[6] = biological target: Signal transducer and activator of transcription 3 (Homo sapiens) (UniProt P40763); experiment: ATG_STAT3_CIS: Attagene CIS-FACTORIAL HepG2 Assay for human Signal Transducer and Activator of Transcription 3 (STAT3) (AID 2282963); conditions: HepG2, Attagene cis-factorial STAT3 reporter transcription; actives raise or lower the signal
Sequence of Signal transducer and activator of transcription 3 (Homo sapiens) (P40763 whole entry, looked up): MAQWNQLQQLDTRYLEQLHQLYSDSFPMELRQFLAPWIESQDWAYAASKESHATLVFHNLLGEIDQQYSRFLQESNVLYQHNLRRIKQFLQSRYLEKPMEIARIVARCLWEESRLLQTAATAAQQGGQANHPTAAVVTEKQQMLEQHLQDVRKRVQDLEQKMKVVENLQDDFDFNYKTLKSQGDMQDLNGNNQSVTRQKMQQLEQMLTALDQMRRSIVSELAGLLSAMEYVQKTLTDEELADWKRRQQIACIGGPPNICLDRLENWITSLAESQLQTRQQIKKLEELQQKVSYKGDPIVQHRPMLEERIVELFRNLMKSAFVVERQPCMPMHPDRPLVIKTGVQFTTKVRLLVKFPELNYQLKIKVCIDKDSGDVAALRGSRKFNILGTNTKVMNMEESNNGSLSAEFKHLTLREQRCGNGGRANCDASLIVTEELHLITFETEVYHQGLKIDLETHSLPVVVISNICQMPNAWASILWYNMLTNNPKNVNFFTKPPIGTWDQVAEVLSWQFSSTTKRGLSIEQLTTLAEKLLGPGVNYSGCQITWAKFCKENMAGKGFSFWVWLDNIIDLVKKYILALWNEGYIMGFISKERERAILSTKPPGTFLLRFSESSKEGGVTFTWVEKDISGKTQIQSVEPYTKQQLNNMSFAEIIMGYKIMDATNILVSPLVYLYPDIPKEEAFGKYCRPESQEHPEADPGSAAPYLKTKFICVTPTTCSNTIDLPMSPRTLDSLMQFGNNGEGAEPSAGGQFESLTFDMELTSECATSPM
Outline: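 Uses human liver HepG2 transiently carrying cis-regulated reporter transcription units. Following 24 h dosing, reporter mRNA induction was detected by RT-PCR and capillary electrophoresis, analysed bidirectionally versus DMSO.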

[7] = ATG_TA_CIS: Attagene CIS-FACTORIAL HepG2 Assay for human TA Basal Promoter (AID 2282964); conditions: HepG2 Attagene CIS-factorial TA basal promoter reporter; actives raise or lower the signal
Outline: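 Background internal-marker endpoint from a 52-component HepG2 cis-reporter panel. Cells treated 24 h; reporter transcripts quantified via RT-PCR and CE fluorescence against DMSO baseline.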

[8] = ATG_PBREM_CIS: Attagene CIS-FACTORIAL HepG2 Assay for human Phenobarbital-responsive Enhancer Module (PBREM) (AID 2282955); conditions: HepG2 PBREM cis-reporter, Attagene multiplexed transcription; actives raise or lower the signal
Outline: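 HepG2 cells transiently transfected with multiple cis-regulated reporter transcription units; endogenous factor activity at the PBREM element measured as reporter mRNA 24 h after dosing, via RT-PCR and capillary electrophoresis of fluorescent fragments; bidirectional fitting versus DMSO.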

[9] = ATG_PPRE_CIS: Attagene CIS-FACTORIAL HepG2 Assay for human Peroxisome Proliferator-activated Response Element (PPRE) (AID 2282958); conditions: HepG2 PPRE cis-element reporter, Attagene transcription factor profiling; actives raise or lower the signal
Outline: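 HepG2 cells transiently transfected with multiplexed cis-element reporter units measure endogenous transcription factor activity. After 24 h compound exposure, reporter mRNA is quantified by RT-PCR, 6-FAM labeling, HpaI digestion and capillary electrophoresis; bidirectional fits are made against DMSO baseline.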

[10] = ATG_Sox_CIS: Attagene CIS-FACTORIAL HepG2 Assay for human SRY-box transcription factor (SOX) (AID 2282960); conditions: HepG2 Attagene cis-factorial SOX reporter, mRNA; actives raise or lower the signal
Outline: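 HepG2 cells transiently transfected with cis-element-driven multiple reporter transcription units, dosed 24 h; reporter mRNA measured by RT-PCR, FAM labelling, HpaI digestion and capillary electrophoresis. Bidirectional fit versus DMSO baseline.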

Measured: AC50

CCCCCCCCCCO
inactive: [1] | [2] | [3] | [4] | [5] | [6] | [7]

Cc1cc(NC(=O)C(=O)O)cc(C)c1Oc1ccc(O)c2c1CCC2
inactive: [8] | [1] | [2] | [3] | [4] | [5] | [7]

OC[C@@H](O)[C@@H](O)[C@H](O)[C@H](O)CO
inactive: [1] | [2] | [3] | [4] | [7]

CCCCOC(=O)CCCCCCCCC(=O)OCCCC
inactive: [8] | [1] | [2] | [3] | [4] | [7]

Nc1ccc(S(=O)(=O)c2ccc(N)cc2)cc1
inactive: [1] | [2] | [9] | [3] | [4] | [5] | [6] | [7]

CN1CCN(Cc2cc(-c3ccc4[nH]c(=O)oc4c3)co2)[C@@H](c2ccc(F)cc2)C1
active: [1] 47.4 µM | [2] 8.51 µM | [7] 33 µM
inactive: [8] | [10] | [4] | [6]

O=[N+]([O-])C(CO)(CO)CO
active: [2] 48.1 µM
inactive: [1] | [9] | [3] | [4] | [5] | [6] | [7]

CCCCCC(=O)O
inactive: [1] | [9] | [3] | [10] | [4] | [5] | [7]
active: [2] 53 µM

Cc1cccc(Nc2cc(Cl)nc(SCC(=O)O)n2)c1C
active: [2] 29.8 µM
inactive: [8] | [1] | [3] | [4] | [5] | [6] | [7]

CC(C)c1ccc(C(=O)N=C(N)N)cc1S(C)(=O)=O
inactive: [8] | [1] | [3] | [10] | [4] | [7]
active: [2] 31.7 µM

CC(=O)Oc1ccccc1C(=O)O
inactive: [1] | [3] | [4] | [7]
active: [2] 26.9 µM

Cc1c(C(=O)O)c(O)cc2c1C(=O)c1c(O)c([C@@H]3O[C@H](CO)[C@@H](O)[C@H](O)[C@H]3O)c(O)c(O)c1C2=O
inactive: [1] | [9] | [3] | [10] | [4] | [6] | [7]
active: [2] 53.9 µM

CCCCc1ccc2c(n1)[C@@H](c1ccc(OC)cc1C[C@H](C)C(=O)O)[C@H](C(=O)O)[C@H]2c1ccc2c(c1)OCO2
inactive: [8] | [1] | [2] | [3] | [4] | [5] | [6] | [7]

CC1(C)CC(N=C=O)CC(C)(CN=C=O)C1 (stereo not drawn)
active: [2] 55.6 µM
inactive: [8] | [1] | [3] | [10] | [4] | [7]

Clc1cc(Cl)c(Cl)cc1Cl
inactive: [1] | [2] | [9] | [3] | [4] | [6] | [7]

CNCc1cc(F)ccc1Oc1ccc(Cl)c(Cl)c1
inactive: [1] | [9] | [3] | [4] | [5] | [6] | [7]
active: [2] 7.83 µM

CN1CCCC1=O
inactive: [1] | [2] | [3] | [4] | [5] | [6] | [7]

NS(=O)(=O)c1cc2c(cc1Cl)NCNS2(=O)=O
inactive: [1] | [2] | [3] | [10] | [4] | [5] | [6] | [7]

CC(CO)OC(C)CO (stereo not drawn) (tested in a mixture with another compound)
inactive: [1] | [2] | [9] | [3] | [10] | [4] | [5] | [7]

O=C(N[C@@H](Cc1ccccc1)[C@@H](O)C(=O)N1C[C@@H](O)[C@@H](O)C1)c1cc2cc(Cl)ccc2[nH]1
inactive: [1] | [2] | [9] | [3] | [4] | [6]
active: [7] 128 µM

CCCCCCCCCCCCCCCC
active: [2] 26.1 µM
inactive: [1] | [9] | [4] | [5] | [6] | [7]

CCCCCCCC=O
inactive: [1] | [2] | [3] | [10] | [4] | [7]
active: [6] 37.7 µM

CCCCCCCCCCCCCCCCCC(=O)O
inactive: [1] | [2] | [3] | [10] | [4] | [5] | [6] | [7]

C=CCOC(=O)c1ccccc1C(=O)OCC=C
inactive: [1] | [3] | [10] | [4] | [5] | [6] | [7]
active: [2] 26.7 µM

CCOC(=O)C(C)(C)Oc1ccc(Cl)cc1
inactive: [1] | [2] | [9] | [3] | [10] | [4] | [5] | [6] | [7]
